An excerpt weighted towards active compounds, which were near 10% of everything screened.
Pf growth 48h – Primary qHTS for delayed death inhibitors of the malarial parasite plastid, 48 hour incubation; hit rate 5.9% among 310,000; P. falciparum luciferase growth in erythrocytes, 48 h; Potency, µM (titrated, usually from 28.7 µM), hits mostly inhibitors; active means well fitted inhibition curve with a large enough effect; inconclusive means small, poorly fitted or top-dose-only effect, or another doubt; inactive means no such curve, though single readings can be large or run the other way
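Firefly luciferase activity from engineered P. falciparum reports growth; inhibitors lower the luminescent signal. Cultures contained 2% hematocrit erythrocytes at 0.1% final parasitemia.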
NS1 function inh – qHTS Assay for Inhibitors of Influenza NS1 Protein Function; AID 2326, 2010; Potency, µM (doses to about 46.1 µM); hit rate 0.4% among 270,000; further: actives are rising curves; nearly all actives have a fitted effect of over 50% in size
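Growth recovery, yeast-based: influenza A NS1 expressed in S. cerevisiae causes slow growth, and suppressors are detected by OD600. The parent strain without NS1 is used as positive control.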
Pf growth 96h – Primary qHTS for delayed death inhibitors of the malarial parasite plastid, 96 hour incubation | P. falciparum luciferase reporter growth, 96 h | Potency, µM (titrated, usually from 28.7 µM), actives largely listed as inhibitors | hit rate 6.9% among 320,000 | AID 504834, 2011; active means well fitted inhibition curve with a large enough effect; inconclusive means small, poorly fitted or top-dose-only effect, or another doubt; inactive means no such curve, though single readings can be large or run the other way
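Plates of compound plus infected erythrocytes (2% hematocrit, 0.05% parasitemia final) incubate 96 hours, 37 C, 5% CO2. Detection reagent added; reduced luminescence from the parasites' luciferase reporter flags inhibition.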
SARS PLpro yeast – qHTS of Yeast-based Assay for SARS-CoV PLP; S. cerevisiae expressing SARS-CoV PLpro, growth rescue; Potency, µM (top dose mostly 32.9 µM), most hits filed as activators; hit rate 0.19% among 330,000; further: nearly all actives have a fitted effect of over 55% in size
Hits are given with their value; – = inactive; ? = inconclusive; · = no result given; [ ] = remark or other dose. Unless noted, the call rests on the fitted dose curve.

SMILES | Pf growth 48h | NS1 function inh | Pf growth 96h | SARS PLpro yeast
O=C(c1ccccc1)N1CCC(c2nc3c(nnn3Cc3ccccc3Cl)c(=O)[nH]2)CC1 | · | – | 8.3µM | –
CCOc1ccc2ccccc2c1CNCCN1CCOCC1 | 13µM | – | 5.2µM | –
COCCNC(=O)C(c1ccncc1)N(C(=O)Cn1nnc2ccccc21)c1ccc(OC)cc1 (stereo unspecified) | – | – | – | –
Cn1c(=O)n(-c2ccc(Cl)cc2)c(=O)c2c3c(sc21)COC(C)(C)C3 | ? | – | ? | –
Cc1cccc(N2CCN(C(=O)[C@H](C)N3C(=O)C4CC=CCC4C3=O)CC2)c1C (stereo partly specified) | · | · | · | –
CC1CCN(CCCn2c(=S)[nH]c3c(sc4ccccc43)c2=O)CC1 | – | · | –[5.75 µM] | –
O=C1CCC([N+](=O)[O-])C(c2ccc3c(c2)OCO3)N1 (stereo unspecified) | – | – | 10.4µM | –
CCNC(=S)N1CCN(c2nc(-c3ccc(F)cc3)cs2)CC1 | – | – | – | –
CCOC(=O)c1cccc(NC(=O)CSc2nnnn2CC)c1 | – | – | – | –
O=C(O)CCn1cc(-c2ccc(F)cc2)nc1-c1ccncc1 | – | · | – | –
CCN1C(=O)[C@@H]2[C@@H](c3ccc(-c4ccc(OC)cc4)cc3)N3CCCC[C@@]3(C(=O)OC)[C@@H]2C1=O | 10µM | · | 5.2µM | –
CC(=O)NCCOC(=O)Nc1ccncc1 | · | – | – | –
C[C@H](NS(=O)(=O)c1ccc(F)cc1)C(=O)OCC(=O)c1c(N)n(C)c(=O)n(C)c1=O | · | · | · | –
COc1ccc(CN2c3cc(S(=O)(=O)N4CCOCC4)ccc3N3CCCC32)cc1 (stereo unspecified) | · | – | 8.3µM | –[6.58 µM]
Cc1cc(N2CCN(C)CC2)n2cc(-c3ccc(F)cc3)nc2n1 | – | – | – | –
O=c1[nH]nc(Sc2ncnc3sccc23)n1CCc1ccccc1 | 10.4µM | – | 9.28µM | –
O=C(c1cccc(NS(=O)(=O)c2ccccc2)c1)N1CCCCC1 | – | · | ? | –
CCN(C(=O)CN1C(=O)S/C(=C\c2ccc(Cl)cc2)C1=O)C1CCS(=O)(=O)C1 (stereo unspecified) | – | – | – | –
N#CCC(=O)N/N=C\c1cc(Br)ccc1OC/C=C/c1ccccc1 | – | ? | 2.94µM | –
CCCCCC(=O)NC(=S)Nc1ccc2oc(=O)ccc2c1 | – | – | 13µM | –
COc1cc(/C=C/c2nc3ccccc3c(=O)n2-c2ccccc2O)ccc1O | 9.3µM | – | 9.3µM | –
COc1ccc(NC(=O)C2CCN(S(=O)(=O)c3ccc(C)cc3)CC2)cc1OC | – | – | 5.22µM | –
CC1(C)CC(=O)C([N+](=O)[O-])=C(NCCCO)C1 | – | – | 11.7µM | ?
Cn1c(NC(=O)C[n+]2cc(-c3ccccc3)n3c2CCC3)cc(=O)n(C)c1=O | 2.6µM | – | 0.83µM | –
CC(C)NC(=O)c1ccccc1-c1nc(-c2ccccc2Cl)no1 | – | – | – | –
SMILES | Pf growth 48h | NS1 function inh | Pf growth 96h | SARS PLpro yeast
CNCc1c(OCc2ccc(F)cc2)ccc2ccccc12 | 15µM | – | ? | –
O=Cc1c[nH]c2ccc(S(=O)(=O)N3CCOCC3)cc12 | – | – | – | –
CCCCN1C(=O)C(O)(c2ccccc2)c2cc(Br)ccc21 (stereo unspecified) | · | – | ? | –
COc1ccc2nc3sc(C(=O)NCCN4CCc5ccccc5C4)cc3cc2c1 | 9.3µM | – | ? | –
O=C(NCCc1ccc(F)cc1)c1cc(=O)c2ccccc2o1 | – | · | – | –
CC(=O)c1cccc(N(C(=O)Cn2nnc3ccccc32)C(C(=O)NCC2CCCO2)c2ccc(N3CCOCC3)cc2)c1 (stereo unspecified) | – | – | – | –
CCN1C(=O)[C@@H]2[C@@H](c3ccc(-c4ccc(C(C)=O)cc4)cc3)N3CCCC[C@@]3(C(=O)OC)[C@@H]2C1=O | 10µM | · | 12µM | –
COC(=O)[C@@]12CCCN1[C@H](c1ccc(-c3ccccc3)cc1)[C@H]1C(=O)N(C)C(=O)[C@H]12 | 10.4µM | · | ? | –
O=C(Nc1ccc(NC(=S)NC(=O)c2ccccc2F)cc1)c1cccs1 | ? | · | ? | –
O=C(CSc1nnc(NC(=O)C2CC2)s1)Nc1ccccc1Cl | – | – | – | –
CCOc1ccccc1NC(C)C(=O)NC(=O)NC1CCCCC1 (stereo unspecified) | ? | · | 13µM | –
NC1=NC(c2cn(-c3ccccc3)nc2-c2cccs2)n2c(nc3ccccc32)N1 (stereo unspecified) | ? | – | ? | –
CCCCN(CCCC)S(=O)(=O)c1ccc(NC(=O)c2cccs2)cc1 | · | – | 0.41µM | –
O=C(Cn1cnc2ccccc21)NC(c1ccccc1)c1ccccc1 | 4.1µM | – | 3.7µM | –
CC(C)Oc1ccc(C(=O)Nc2ncn[nH]2)cc1 | – | – | 10µM | –
COc1ccc(Cl)cc1N(CC(=O)NCC(C)C)S(=O)(=O)c1ccc(C)c([N+](=O)[O-])c1 | – | – | 9.28µM | –
CC(=O)c1ccc(N(C(=O)Cc2c[nH]c3ccccc23)C(C(=O)NC2CCCCC2)c2cccs2)cc1 (stereo unspecified) | 3.7µM | – | – | –
Fc1ccc2nc(N3CCCC3)sc2c1 | – | · | – | –
CCN(c1ccc(OC)cc1)S(=O)(=O)N1CCCC(C(=O)NCc2cccc(C)c2)C1 (stereo unspecified) | – | – | ? | –
Cc1oc(-c2cccc(Cl)c2)nc1CN1CCCC(C(=O)NCCCN2CCOCC2)C1 (stereo unspecified) | 12µM | – | – | –
COc1ccc(OC)c(C(c2nnnn2C2CCCC2)N2CCN(c3ccccc3F)CC2)c1 (stereo unspecified) | 4.1µM | – | ? | –
CCOC(=O)C1CCCN(c2ccc(NC(=O)c3snc4c(=O)[nH]cnc34)cc2)C1 (stereo unspecified) | ? | – | · | –
Cc1c(Cl)cccc1NC(=O)Cn1cnc(S(=O)(=O)N2CCCC2)c1 | – | – | 7.38µM | –
Cc1c(-c2ccccc2)sc(N)c1C(=O)N1CCOCC1 | 13µM | – | – | –
CCOc1ccccc1N(C(=O)c1snc(C(N)=O)c1N)C(C(=O)NCc1ccccc1)c1ccc(O)cc1 (stereo unspecified) | 12µM | – | ? | –
CCCc1sc(N/N=C/c2ccccn2)nc1-c1ccc(F)cc1 | 2.6µM | – | – | –
Nc1nc(CN2CCN(Cc3ccccc3)CC2)nc(Nc2ccccc2)n1 | ? | – | 13.1µM | –
COc1ccc2[nH]c(S(=O)Cc3ncc(C)c(OC)c3C)nc2n1 (stereo unspecified) | 9.5µM | · | 8.5µM | ·
COc1cccc(/C=C2/CN(C)CC3=C2OC(N)=C(C#N)C3c2cccc(OC)c2)c1 (stereo unspecified) | 13µM | – | ? | –
